Screening data (PubChem)
Nrf2 ARE act: Nrf2 pathway activation; Potency, µM (top dose mostly 46.1 µM), inactives show top-dose activation, usual class: activators; AREc32 ARE-luciferase reporter (MCF7-derived line), luminescence, 24 h; hit rate 0.31% among 410,000; AID 624171; note: potency is the fitted concentration of half-maximal effect; % of control where 0% means no effect; nearly all actives have a fitted effect of over 65% in size
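AREc32 cells carrying an ARE-driven firefly luciferase reporter were seeded at 1000 cells/well in OPTI-MEM with 5% FBS, then exposed to compound for 24 hr at 37 deg C. Luminescence was read with Steady-Glo after 30 min at RT.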
Nrf2 block: Nrf2 pathway inhibition. hit rate 2.1% among 360,000. Potency, µM (doses to about 46 µM), inactives show at the top dose activity change, negative = inhibition, most hits filed as inhibitors. A549 ARE-Fluc reporter, luciferase luminescence, 18-24 h; note: potency is the fitted concentration of half-maximal effect; % is set by controls: 0 for no effect and ±100 for the full control effect; nearly all actives have a fitted effect of over 60% in size
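Two sequential reads on A549 ARE_Fluc cells exposed to compound for 18-24 h: a CellTiter-Fluor fluorescence read for viability, then a luciferase luminescence read for Nrf2/ARE activity.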
IL-2 act: IL-2 activation; IL-2 activation reporter assay, cell-based qHTS; stimulated with anti-CD3/CD4/CD28 beads; in transgenic mouse T cells; hit rate 0.065% among 360,000; activation, % (series mostly up to about 46 µM); AID 652025; in the data active = activation above about 50%; inconclusive = mostly about 30% to 49%; note: 0% is about no effect
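Quantitative HTS in unstimulated transgenic mouse T cells, with memory T cells as non-tolerant control and PMA/ionomycin as tolerance-bypass control. Compound pretreatment lasted 60 minutes before 18 h bead stimulation; EGFP/DsRed fluorescence read.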
p53 reactivator: mutant p53 re-activation in reporter cells; hit rate 0.063% among 320,000; H1299 p53-A138V BP100-luciferase reporter, luminescence, 24 h; AID 504706; Potency, µM (highest dose often 92.2 µM), without a hit: at the highest dose activity change, positive = activation, most hits filed as activators; note: potency is the fitted concentration of half-maximal effect; % of control where 0% means no effect; nearly all actives have a fitted effect of over 45% in size
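H1299 (p53-null), stable ts p53-A138V + BP100-Luc; 1000 cells/well, Opti-MEM/10% FBS; cpd 4 pt, 1:5; 24 h, 37 deg C, 5% CO2; detection reagent 10 min RT; luminescence.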
BRCA1 expr up: increases BRCA1 expression; hit rate 1.1% among 380,000; MCF7-BRCA1-FFLuc reporter, luminescence, 48 h; response scale: scaled: vehicle 0%, 10 µM genistein 100%; AID 624202; Potency, µM (top dose mostly 46.1 µM), inactives show at the highest dose activation, usual class: activators; note: potency is the fitted concentration of half-maximal effect; nearly all actives have a fitted effect of over 80% in size
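Quantitative HTS in MCF7 cells stably reporting BRCA1 expression via firefly luciferase. Compound treatment lasts 48 h at 37 °C in phenol-red free MEM. Activation is expressed relative to genistein at 10 microM and DMSO.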
A549 viability: kills or reduces viability of A549 cells in Nrf2 counter-screen; Potency, µM (top dose mostly 46 µM), without a hit: top-dose activity change, negative = cytotoxicity, most hits filed as inhibitors; A549 ARE-Fluc cells, CellTiter-Fluor viability, 18-24 h; hit rate 0.16% among 390,000; note: potency is the fitted concentration of half-maximal effect; % is set by controls: 0 for no effect and ±100 for the full control effect
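A549 ARE_Fluc cells in 5% FBS OPTI-MEM were exposed to compounds in concentration-response for 18-24 h at 37 deg C. Viability was read by CellTiter-Fluor fluorescence (Ex 405/Em 525) after 30 min, before the luciferase read.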
Starred values were filed as active, the others as inactive; ? = inconclusive; / = no result given; [ ] = another dose, or the depositor's remark. An excerpt weighted towards active compounds, which were near 3.2% of everything screened. Unless noted, calls come from the whole dose curve; as a rule, active = well fitted curve in the direction sought with a large enough effect; inconclusive = small, poorly fitted or top-dose-only effect, or another doubt; inactive = no such curve, though single readings can be large; an effect the other way counts as inactive or inconclusive.

SMILES | Nrf2 ARE act | Nrf2 block | IL-2 act | p53 reactivator | BRCA1 expr up | A549 viability
CCOc1ccc(Nc2oc(-c3ccco3)nc2C#N)cc1 | 8.5% | -5.0% | 0.6 | 2.7% | 71.9% | -5.2%
CCNc1nc(N)c(C(=O)c2ccc(Cl)s2)s1 | -0.6% | ? | -0.6 | ? | 5.01µM* | -18.1%
CCOC(=O)c1c(C)c(C(=O)NCCc2ccccc2)c(C)n1C | 5.0% | ? | 0.0 | 19.0% | 10µM* | 18.1%
Cc1ccc(Nc2nc(C#N)nc(NC3CCCC3)n2)cc1 | / | 18.0% | / | / | / | -0.7%
Cc1ccc(CNC(=O)c2ccc(-n3cnc4cccnc43)cc2)cc1 | -1.8% | -8.4% | / | / | 3.0% | 11.0%
COc1ccc(N2CCN(c3nc4ccccc4n4c(C)nnc34)CC2)cc1 | -0.2% | -28.8% | / | / | / | -1.6%
COc1ccc(C)cc1NC(=O)C(Sc1nnc(Nc2cc(C)ccc2OC)s1)c1ccccc1 (configuration not stated) | 4.1% | 8.1% | 0.1 | -8.4% | -49.8% | 0.1%
Cc1ccc(-n2nc3c(N4CCC(C(=O)NC(C)C)CC4)nnc(C)c3c2C)cc1 | -0.8% | ? | / | / | / | -0.6%
Cn1c(=O)c2c(nc(NCc3ccco3)n2CCc2ccccc2)n(C)c1=O | 8.0% | 20.6µM* | -0.8 | 6.8% | -30.2% | -15.3%
CCCc1cc(N2CCN(c3ccccc3)CC2)n2cnnc2n1 | 0.2% | ? | / | / | / | -8.5%
COc1ccc(-c2csc(NC(=O)CSCc3c(C)noc3C)n2)cc1OC | 2.5% | 23.1µM* | -4.3 | -13.9% | -33.0% | -7.9%
CCOC(=O)C1CCCN(S(=O)(=O)CCNC(=O)c2cccc(OC)c2)C1 (configuration not stated) | 0.6% | 18.4µM* | -0.4 | -0.4% | 5.4% | -2.4%
CCOC(=O)c1cnc(SCC(=O)Nc2sc(C)c(C)c2C#N)nc1N | 2.2% | 9.2µM* | -3.9 | 5.7% | 0.8% | ?
Cc1ccc(OCCn2nnc3ccccc32)cc1C | 0.2%[9.22 µM] | 16.0% | -2.6 | 25.8% | 4.47µM* | -0.2%
Cc1ccc(C(=O)NCCC2=CCCCC2)cc1S(=O)(=O)N1CCCCC1 | 7.5% | 23.1µM* | -0.5 | 15.2% | -11.9% | ?
Fc1cc(Br)ccc1Nc1c2c(nc3nc(-c4cccs4)nn13)CCCC2 | -1.7% | / | / | / | / | ?
Cc1ccc2nc(SCc3nc4ccccc4c(=O)[nH]3)[nH]c2c1 | ? | ? | 0.5 | -0.1% | 3.98µM* | 6.4%
COC1C(CO)OC(n2c3c(Cl)cccc3c3c4c(c5c6cccc(Cl)c6[nH]c5c32)C(=O)NC4=O)C(O)C1O (configuration not stated) | 3.0% | ? | 61.7* | / | -82.1% | ?
CC(/C=C/C(=O)c1ccc(C)cc1)=C\c1ccccc1 | 11.2µM* | 17.0% | -1.7 | ? | -17.1% | -6.7%
CC(C)CCNc1nc(Nc2ccccc2)c2cnn(C)c2n1 | -3.9% | / | / | / | / | 6.0%
O=[N+]([O-])c1ccc(N/N=C/c2c[nH]c3ccccc23)c(S(=O)(=O)Nc2ccc(Cl)cc2)c1 | 0.0% | 14.6µM* | 1.8 | 15.1% | -35.5% | 20.6µM*
CC(=O)c1ccc(N2CCC(c3cc(-c4ccc(Cl)cc4Cl)n[nH]3)CC2)c([N+](=O)[O-])c1 | -1.4% | 16.4µM* | 0.4 | -0.5% | -79.2% | ?
CCC(C(=O)Nc1cc(F)ccc1F)n1nc(-c2cc(C)ccc2C)ccc1=O (configuration not stated) | 4.9% | -4.4% | / | / | -56.8% | -11.2%
COc1ccc(CCC(=O)NCc2nc3cccnc3n2Cc2ccc(F)cc2)cc1 | 3.3% | / | / | / | / | 7.7%
S=c1nc(-c2ccccc2)oc2c1CCCC2 | 11.2µM* | ? | 0.5 | ? | ? | 2.0%
SMILES | Nrf2 ARE act | Nrf2 block | IL-2 act | p53 reactivator | BRCA1 expr up | A549 viability
CCOC(=O)Cc1ccc(NC(=O)N2CCC(CN3CCCCCC3)CC2)cc1 | -0.7% | 13.1% | / | / | / | -7.8%
c1ccc(CSc2ncnc3c2ncn3C2CCCCO2)cc1 (configuration not stated) | 0.2% | ? | 0.5 | / | ? | 0.2%
Cc1ccc(S(=O)(=O)N(CC(=O)NCCc2ccc(Cl)cc2)c2ccccc2C)cc1 | -0.9% | 25.9µM* | / | / | / | ?
CC1CCN(CC2CCN(C(=O)Nc3ccc(Br)cc3F)CC2)CC1 | 0.3% | 22.6% | / | / | / | -2.8%
Fc1cccc(Cl)c1Cn1nnc(-c2ccc3c(c2)OCO3)n1 | -0.3% | 29.0% | -2.7 | ? | 8.91µM* | 5.0%
COc1ccc(C(=O)NCCc2c[nH]c3ccccc23)cc1 | 1.7%[9.22 µM] | ? | -2.8 | -7.0% | 5.62µM* | -2.5%
COc1cc(OC)c(NC(=O)c2oc3ccc4c(c3c2C)C(=O)CC(C)(C)O4)cc1Cl | -0.2% | ? | / | / | 0.3% | -1.3%
Cc1ccccc1C(=O)Nc1ccc2c(c1)nc(CCNC(=O)c1ccco1)n2C | 0.2% | 2.8% | -1.6 | 7.6% | 43.9% | -5.1%
CCc1ccccc1NC(=O)Cn1c(=O)n(-c2ccc(C)cc2)c(=O)c2cc(OC)c(OC)cc21 | 0.2% | 12.3% | / | / | -2.2% | -2.1%
CCN(CC)c1ccc(NC(=O)c2cc(C)nc3c2c(C)nn3-c2ccc(C)cc2)c(C)c1 | -0.7% | 13.4% | / | / | / | 11.7%
CCOC(=O)N1c2ccccc2Sc2ccccc21 | -0.5% | -10.7% | -2.9 | 1.8% | -16.5% | -2.4%
CCOc1ccc2[nH]c3c(NCCO)ncnc3c2c1 | 0.1% | 9.9% | 2.6 | 4.9% | 54.4% | 0.7%
COc1ccc(C(=O)NC(=S)NNC(=O)[C@H]2C[C@@H]2c2ccccc2)cc1OC | 0.3% | 16.4µM* | -4.5 | 0.5% | -73.5% | 0.4%
Cc1ccccc1NC(=O)CSc1nc2c(oc3ccccc32)c(=O)n1-c1ccccc1F | 1.3% | -6.5% | / | / | 9.8% | 0.1%
COC(=O)C(Cc1c[nH]c2ccccc12)NC(=O)c1ccc2nc[nH]c2c1 (configuration not stated) | -0.5% | ? | 4.8 | 3.9% | 10µM* | -1.4%
CC1=C(C(=O)OCc2ccc3c(c2)OCO3)C(c2ccc(O)c([N+](=O)[O-])c2)NC(=O)N1 (configuration not stated) | 0.3% | ? | -1.7 | -4.8% | 25.8% | -9.0%
CCCn1nnc2ccccc2c1=O | -0.3% | 1.4% | -2.9 | 2.6% | 8.5% | 12.7%
O=C(NCc1ccc2c(c1)CCN2C(=O)c1ccc(F)cc1)c1cc2ccccc2[nH]1 | -0.5% | / | / | / | / | -12.6%
Nc1c2c3c(sc2nc(=O)n1N)CCCC3 | -0.6% | -3.9% | 0.0 | -3.0% | -11.7% | -2.5%
Cc1noc2ncnc(N3CCN(c4cccc(Cl)c4)CC3)c12 | 0.0% | ? | -0.8 | -2.4% | -25.4% | -0.7%
COc1ccc2c(=O)cc(-c3ccncc3)oc2c1OC | 5.0% | 16.4µM* | -0.9 | / | -38.2% | -19.8%
COc1ccccc1C(=O)N(Cc1nc(-c2cccc(C)c2)no1)C(C)C | 0.5% | -28.2% | / | / | -4.4% | -6.9%
COc1cc2c(cc1OC)C1=NC(=O)CN1C(SCc1ccccc1C)=N2 | 0.7% | 9.2µM* | 0.2 | 1.1% | -3.9%[1.84 µM] | -15.1%
